About 79,000 compounds went through this panel and 15% of them were active in at least one assay; those are over-represented in the sample as a whole. A number with no mark means an inactive call. The source made the active and inactive calls. No stated cut-off is given here; in the data, active means growth inhibition above about 70%; inactive means the rest.

Assay [1] is described as follows: NCI Yeast Anticancer Drug Screen. Data for the rad50 strain (AID 155).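 Further: 0% = growth of vehicle-only cultures of the same strain.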 The conditions noted are these: S. cerevisiae rad50 strain growth inhibition; at 50.0 µM; stronger effect = higher value. In outline: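 A DNA repair-deficient yeast mutant serves as the test organism; compound-induced growth inhibition is calculated against vehicle-treated cells.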
Assay [2] in a line: NCI Yeast Anticancer Drug Screen. Data for the mec2-1 strain (AID 157). The conditions noted are these: S. cerevisiae mec2-1 strain, at 50.0 µM, stronger effect = higher value. The procedure, abridged:
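Growth inhibition is read against vehicle-treated controls after compound exposure of the mec2-1 yeast strain, which is defective in DNA damage repair or cell cycle control.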

A short description of assay [3]: NCI Yeast Anticancer Drug Screen. Data for the sgs1 mgt1 strain (AID 161).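 Further: 0% = growth of cultures given vehicle only.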 The conditions noted are these: S. cerevisiae sgs1 mgt1 strain, at 50.0 µM, stronger effect = higher value. In outline: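 Yeast cells carrying a defined DNA-repair defect were exposed to test compounds. Growth inhibition was measured relative to vehicle-treated controls.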
The nature of assay [4]: NCI Yeast Anticancer Drug Screen. Data for the cln2 rad14 strain (AID 165).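 Further: 0% = growth equal to vehicle treated cultures.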 As to conditions: S. cerevisiae cln2 rad14 strain, at 50.0 µM, stronger effect = higher value. In outline: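 Growth inhibition, relative to vehicle-treated controls, is the read-out. The test organism is a yeast strain with defined genetic alterations, cln2 rad14.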
The nature of assay [5]: NCI Yeast Anticancer Drug Screen. Data for the bub3 strain (AID 167). As to conditions: S. cerevisiae bub3 mutant strain, at 50.0 µM, stronger effect = higher value. In outline: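 Inhibition values come from growth of compound-treated mutant yeast normalised to vehicle-treated controls.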
A short description of assay [6]: NCI Yeast Anticancer Drug Screen. Data for the mlh1 rad18 strain (AID 175). As to conditions: S. cerevisiae mlh1 rad18 strain growth inhibition; at 50.0 µM; stronger effect = higher value. In outline:
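Cells of a genetically altered yeast strain, deficient in DNA damage repair, were treated with compound. Their growth was then compared with that of vehicle-treated cultures to give inhibition.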

As to `CC(O)(c1ccncc1)c1cc2ccccc2n1S(=O)(=O)c1ccccc1` (stereo unspecified), the growth inhibition was 2.2% in assay [1]; 2.65% in assay [2]; 14.8% in assay [3]; -20.1% in assay [4]; 1.95% in assay [5]; 6.15% in assay [6].

Turning to `Cc1cc[n+](C2=C([O-])C3=C(C(=O)C2=O)C2c4ccccc4C3c3ccccc32)c(C)c1`, the growth inhibition in assay [1] is 98.5% (active); in assay [2] it was 98.7% (active); in assay [3] it was 98.8% (active); in assay [4], 98.3% (active); in assay [5] it was 90.2% (active); in assay [6], 97.5% (active).

For the molecule `CCc1cccc(C(C)(C)C)c1NC(=S)NC=C(C#N)C#N`, the growth inhibition was 27.9% in assay [1]; -11.6% in assay [2]; 36.8% in assay [3]; 26.8% in assay [4]; 17.6% in assay [5]; 45.8% in assay [6].

For `CN(C)N=Nc1ccccc1`, the growth inhibition was 38.2% in assay [1]; -14.2% in assay [2]; 0% in assay [3]; 15.4% in assay [4]; -1.65% in assay [5]; 29.2% in assay [6].

As to `CN(C)CCNC(=O)c1cccc(N(C)C(=O)c2ccccc2)c1[N+](=O)[O-]`, the growth inhibition in assay [1] was 6.65%; in assay [2] it was -9.45%; in assay [3] it was 6.5%; in assay [4] it was 17.6%; in assay [5], 7.05%; in assay [6], 3.15%.

On to `Cc1ccc(C)c(CNC(=O)C2CCCCC2C(=O)O)c1` (stereo unspecified), for which the growth inhibition in assay [1] is 9.3%; in assay [2] it was 33.6%; in assay [3], 37.2%; in assay [4], -0.6%; in assay [5] it was 34.6%; in assay [6] it was -3.2%.

As to `O=C(OCCO)c1ccc(O)c(O)c1`, the growth inhibition is 14.6% in assay [1]; -4.65% in assay [2]; 3.1% in assay [3]; -25.8% in assay [4]; -6.1% in assay [5]; 7.55% in assay [6].

With `COC(=O)c1ccc(Cl)c(Cl)c1Cl`, the growth inhibition was -3.6% in assay [1]; -7.35% in assay [2]; -19.6% in assay [3]; -11.8% in assay [4]; 6.1% in assay [5]; -26.3% in assay [6].

With `CSCCC(NC(=O)OCc1ccccc1)P(=O)(O)c1ccccc1` (stereo unspecified), the growth inhibition in assay [1] was -56%; in assay [2], -41.1%; in assay [3], -34%; in assay [4], 13.2%; in assay [5], 14.8%; in assay [6] it was -11%.

`C=CC[N+](CCO)(CCO)CCCCCCCCCCCCCCCCCC`: the growth inhibition in assay [1] is 98.4% (active); in assay [2], 99% (active); in assay [3], 99.2% (active); in assay [4], 96.1% (active); in assay [5] it was 98.5% (active); in assay [6] it was 97.8% (active).

For `COc1ccc(S(=O)(=O)/N=C(/C2CC3=CCC4C5CCC(=O)C5(C)CC(=O)C4C3(C)C2)N2CCCC2)cc1` (stereo unspecified), the growth inhibition was 5.75% in assay [1]; 4.9% in assay [2]; 1.85% in assay [3]; -11.6% in assay [4]; -1.35% in assay [5]; -18% in assay [6].

In the case of `COC(=O)CCC(=O)Nc1cc(Cl)ccc1Cl`, the growth inhibition in assay [1] is -2.35%; in assay [2], -16.1%; in assay [3], -0.35%; in assay [4], 6.45%; in assay [5], -4.15%; in assay [6] it was 6.3%.

Consider `Cc1cc(/C=C\[N+](=O)[O-])c(C)c2c1oc1ccccc12`, for which the growth inhibition was -10.8% in assay [1]; -2.55% in assay [2]; 2.1% in assay [3]; 4.75% in assay [4]; 2.4% in assay [5]; -7.05% in assay [6].

Turning to `NNC(=O)C(=O)N/N=C(\CCC(=O)Nc1ccc(Cl)cc1)Cc1nc2ccccc2s1`, the growth inhibition was 28.2% in assay [1]; 28.2% in assay [2]; 30.4% in assay [3]; 9.65% in assay [4]; 12.3% in assay [5]; 36.2% in assay [6].

As to `COC(=O)C1[C@@H](C(=O)OC)C12C=Cc1ccccc1C=C2` (stereo partly specified), the growth inhibition in assay [1] is -33.2%; in assay [2] it was -47%; in assay [3] it was -50.2%; in assay [4], 1.05%; in assay [5] it was -28.6%; in assay [6], -25.4%.

Regarding `COC1=C(N(C)C)C(=O)c2ccccc2C1=O`, the growth inhibition is 21.4% in assay [1]; 0.55% in assay [2]; 11.4% in assay [3]; 7.3% in assay [4]; -15.3% in assay [5]; 4.55% in assay [6].

In the case of `N#Cc1[nH]nc2nc[nH]c(=O)c12`, the growth inhibition in assay [1] is -16.3%; in assay [2], -14.8%; in assay [3], -10.8%; in assay [4], -9.95%; in assay [5] it was 3.9%; in assay [6] it was 4.85%.

Regarding `CN(C)Cc1nsc(N(C)C)n1`, the growth inhibition in assay [1] is -4.9%; in assay [2], -9.1%; in assay [3], -34.2%; in assay [4], -50%; in assay [5], -19.1%; in assay [6], -13.2%.

For the molecule `CC(=O)OC[C@@H](COC(=O)/C=C/c1ccc(O)cc1)OC1OC(CO)C(O)C(O)C1O` (stereo partly specified), the growth inhibition in assay [1] is -1.45%; in assay [2], -37.2%; in assay [3], -21.8%; in assay [4] it was 1.7%; in assay [5], -17.1%; in assay [6], -1.8%.

On to `COc1ccc(NC(=O)c2c(Br)c(Br)c(Br)c(Br)c2C(=O)O)c(Cl)c1`, for which the growth inhibition in assay [1] is 92.5% (active); in assay [2] it was 88.7% (active); in assay [3], 92% (active); in assay [4], 83.5% (active); in assay [5], 90.3% (active); in assay [6], 95.2% (active).

Turning to `Clc1cccc(N2CCN(CCN3CCc4c([nH]c5ccccc45)C3c3cccnc3)CC2)c1` (stereo unspecified), the growth inhibition is 2.2% in assay [1]; -21.7% in assay [2]; -7.85% in assay [3]; 9.45% in assay [4]; -9.75% in assay [5]; -12% in assay [6].

For the origin of these results see PubChem BioAssay (NCI).
